Compound activity as filed in PubChem.
Cav32 inh: human Cav3.2 channel inhibition, primary screen; 100,000 tested, 4% active; AID 449739; B-score at 10 µM; Cav3.2-expressing cells, Fluo-4 calcium fluorescence FDSS; hits give low values; O95180;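 active = single-dose well whose peak fluorescence ratio is a statistical outlier from its plate by either plate-standardised score or position-corrected B-score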
PostGolgi yeast: growth inhibition of a yeast mutant, post-Golgi transport screen; post-Golgi transport phenotypic cell assay; inhibition, % at 10 µM; 98,000 tested, 0.9% active;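 also: yeast cells grown in 1536-well plates; yeast grown about 18 h at 30C before absorbance read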
PostGolgi ctrl: inhibits growth of the yeast control strain | efflux-deficient yeast background strain, growth absorbance A615, 16 h | 98,000 tested, 5% active | inhibition, % at 10 µM
Smad3 inh: inhibitors of human Smad3 transcription factor binding. P84022. TR-FRET Smad3/Dy647-FoxH1 peptide binding, europium anti-His. inhibition, % at 25 µM. 88,000 tested, 0.29% active. AID 630;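 active = compounds that reduce the energy-transfer binding signal between the protein and its labelled peptide by more than half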
hDAT+cocaine: human DAT dopamine uptake with cocaine, either direction. LLC-PK1 hDAT cells, [14C]-dopamine uptake with cocaine IC80; actives deviate in either direction. B-score at 10 µM. 110,000 tested, 1.3% active. AID 449768;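 active = Z score or B-score, a plate-position-corrected score, falls beyond the plate's 99.7% confidence bounds, in either direction; inactive = both scores lie inside the 99.7% bounds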
Target sequence (Q01959 whole entry, looked up): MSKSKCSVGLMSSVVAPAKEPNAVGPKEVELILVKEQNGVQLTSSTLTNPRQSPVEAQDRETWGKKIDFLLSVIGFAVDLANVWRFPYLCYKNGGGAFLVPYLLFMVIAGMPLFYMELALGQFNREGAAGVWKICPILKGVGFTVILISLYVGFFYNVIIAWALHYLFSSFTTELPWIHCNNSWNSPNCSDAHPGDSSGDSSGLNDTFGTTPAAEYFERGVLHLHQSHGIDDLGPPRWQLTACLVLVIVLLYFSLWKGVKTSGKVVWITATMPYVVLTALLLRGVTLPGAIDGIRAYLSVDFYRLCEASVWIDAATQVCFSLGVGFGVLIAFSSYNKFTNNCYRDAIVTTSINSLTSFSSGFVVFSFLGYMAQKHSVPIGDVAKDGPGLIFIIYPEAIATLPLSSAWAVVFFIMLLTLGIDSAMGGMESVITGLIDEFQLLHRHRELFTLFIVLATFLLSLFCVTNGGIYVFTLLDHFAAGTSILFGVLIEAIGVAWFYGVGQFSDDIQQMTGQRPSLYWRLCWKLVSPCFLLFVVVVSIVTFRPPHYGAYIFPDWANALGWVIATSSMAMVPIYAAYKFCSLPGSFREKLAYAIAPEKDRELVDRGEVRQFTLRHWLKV
TNAP act DEA: human TNAP activation, intermediate phosphate acceptor; activation factor at 20 µM; purified TNAP, CDP-star luminescence, 100 mM DEA, 30 min; hits give high values; scale: 0 levamisole-inhibited, 1 vehicle-only enzyme; 64,000 tested, under 10 active; P05186;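 active = activation factor of at least 2 at 20 µM, relative to controls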
Large screens that a line does not name were inactive. Hits are enriched below; roughly 8.7% of the tested compounds scored in any of these assays. Rule as the data show it, unless noted: active = inhibition above about 30%; inactive = the rest.

CCOC(=O)c1c(-c2ccccc2)oc2ccc(OC(C)=O)cc12	PostGolgi ctrl 32 (no result: TNAP act DEA)
COc1ccc(-n2c(COc3cccc(C)c3)nnc2SCC(=O)NCc2ccco2)cc1	none
CCc1nnc(NC(=O)CSc2nnc(C)n2Cc2ccccc2)s1	none (no result: PostGolgi yeast, PostGolgi ctrl, TNAP act DEA)
CC1Cc2nc(SCC(=O)N3CCN(c4ccccc4)CC3)n(CCc3ccccc3)c(=O)c2S1 (stereo not given)	none (no result: TNAP act DEA)
O=C(Nc1nnc(C2CC2)o1)c1ccc(S(=O)(=O)N2CCCc3ccccc32)cc1	PostGolgi yeast 33.3 (no result: Cav32 inh, hDAT+cocaine)
O=C(NCCNS(=O)(=O)c1ccccc1Cl)c1cc(OCC(F)(F)F)ccc1OCC(F)(F)F	none (no result: Smad3 inh, TNAP act DEA)
CCOC(=O)C1CCN(C(=O)CN(c2ccc(OC)cc2)S(=O)(=O)c2c(C)nn(C)c2C)CC1	none
Cc1cn(C(=O)c2cccc(Br)c2)c(C)n1	none (no result: Smad3 inh)
O=C(CSc1ncnc2sc3c(c12)CCCC3)c1ccco1	PostGolgi ctrl 46 (no result: Cav32 inh)
COCCn1nnnc1C(C(C)C)N(Cc1cccnc1)Cc1ccccc1Cl (stereo not given)	PostGolgi ctrl 37.8
CC(=O)Nc1ccc(S(=O)(=O)Nc2ccc(NC(=O)c3ccco3)cc2)cc1	none
CCOC(=O)C1=C(c2ccccc2)NC(SCC(=O)Nc2ccccc2C)=C(C#N)C1c1ccco1 (stereo not given)	Cav32 inh -7.4
Cn1c2ccccc2c2c(C(=O)NCCCN3CCCC3=O)cn(C3CCCCC3)c(=O)c21	none
CCOC(=O)CC(=O)Nc1c(C)cc(C)cc1C	none
Cc1ccccc1NC(=S)NCc1cccs1	none (no result: TNAP act DEA)
N#CC1=C(N)NC(SCC(=O)Nc2ccc(Br)cc2)=C(C#N)C12CCCCC2	Cav32 inh -6.5 (no result: Smad3 inh, TNAP act DEA)
O=S(=O)(NC1CCCCC1)c1cccc(-c2nnc(-c3ccccc3)o2)c1	PostGolgi ctrl 31
Oc1ccc(Br)cc1/C=N/n1cnc2ccccc21	PostGolgi ctrl 32 (no result: Smad3 inh)
O=S(=O)(NCC(c1cccnc1)N1CCN(c2ccc(F)cc2)CC1)c1ccc(F)cc1 (stereo not given)	PostGolgi yeast 90, PostGolgi ctrl 73 (no result: Smad3 inh)
CCN1CCN(S(=O)(=O)c2cc(C)c(OC)cc2C)CC1	none
Cc1ccc2cc(CN(CC3CCCO3)S(=O)(=O)c3ccccc3)c3nnnn3c2c1 (stereo not given)	none (no result: PostGolgi yeast, PostGolgi ctrl, TNAP act DEA)
CN1CCN(c2nc(-c3ccncc3)nc3ccccc23)CC1	none
CCCCOc1ccc(C(=O)CCN2CCCCC2)cc1	none (no result: PostGolgi yeast, PostGolgi ctrl)
Cc1ccc(Cl)cc1N1CCN(C(=O)c2cn(C)c(=O)c3c2c2ccccc2n3C)CC1	PostGolgi ctrl 57
Cn1c(=O)c2c(nc(Oc3ccc4c(c3)OCO4)n2Cc2ccc(Cl)cc2)n(C)c1=O	none
Cc1cc(C(F)F)n2nc(C(=O)Nc3sc4c(c3C#N)CCC(C)C4)nc2n1 (stereo not given)	PostGolgi yeast 30, PostGolgi ctrl 33 (no result: TNAP act DEA)
CC(C)C(=O)Nc1ccc(C(=O)NC2CCSC2=O)cc1 (stereo not given)	none
Cn1c(=O)c2c(nc(NCc3ccc4c(c3)OCO4)n2Cc2ccccc2)n(C)c1=O	Cav32 inh -6
CCOC(=O)c1cccc2c1-c1ccccc1/C2=N/O	none
COc1nn(CC(=O)N2N=C(C)CC2(O)C(F)(F)F)cc1[N+](=O)[O-] (stereo not given)	none (no result: PostGolgi yeast, PostGolgi ctrl, TNAP act DEA)
Cc1ccc(C)c(NC(=O)C2C(c3ccccc3)C2(Cl)Cl)c1 (stereo not given)	Cav32 inh -4.6 (no result: Smad3 inh, TNAP act DEA)
O=C(CSc1nc(N2CCCCC2)nc(N2CCCCC2)n1)N1CCN(c2ccccc2)CC1	Cav32 inh -8.8 (no result: PostGolgi yeast, PostGolgi ctrl)
Cn1c2ccccc2c2c(C(=O)N3CCN(c4ccccc4)CC3)cn(C3CCCC3)c(=O)c21	none
Cc1cc(C(=O)NCc2cccs2)n(-c2ccccc2)n1	none
CC(C)(C)c1cc[n+](/C(C(=S)NC2CC2)=C(/[O-])c2ccc(Cl)s2)cc1	none (no result: Smad3 inh, TNAP act DEA)
COCCNC(=O)c1c(N)n(-c2cccc(C)c2)c2nc3ccccc3nc12	Cav32 inh -6.1
CN(Cc1cc(C(C)(C)C)cc(Br)c1O)Cc1cc(C(C)(C)C)cc(Br)c1O	Smad3 inh 96 (no result: Cav32 inh, PostGolgi yeast, PostGolgi ctrl, hDAT+cocaine, TNAP act DEA)
CNc1nc(Nc2ccc(C(C)=O)cc2)nc(OC(C(F)(F)F)C(F)(F)F)n1	PostGolgi ctrl 30, hDAT+cocaine -5.9 (no result: Smad3 inh)
CCCC(=O)Nc1nc(C)c(-c2csc(Nc3ccccc3OC)n2)s1	none (no result: Smad3 inh, TNAP act DEA)
CCOc1ccc(-c2n[nH]c(C)c2Oc2ccccc2OC)c(O)c1	none
COc1ccc(-c2nc3c(c(=O)n(C)c(=O)n3C)n2CC2CC(c3ccccc3)=NO2)cc1OC (stereo not given)	Cav32 inh 3.4 (no result: PostGolgi yeast, PostGolgi ctrl)
CCCC(=O)N1c2ccccc2C(N(C(C)=O)c2ccccc2)CC1C (stereo not given)	none (no result: Cav32 inh, TNAP act DEA)
O=C(Nc1nccs1)c1cc(N2CCOCC2)nc2ccccc12	PostGolgi ctrl 34
CCn1nc(C(=O)Nc2ccc(C)c(C)c2)c(Cl)c1Cl	none (no result: Smad3 inh, TNAP act DEA)
CCn1c(CNC(=O)c2ccc(OC)cc2)nnc1SCC(=O)c1ccccc1	none
Cc1ccccc1C(=O)/C=C1/c2ccccc2CC(C)(C)N1C	Cav32 inh -3.88 (no result: Smad3 inh, TNAP act DEA)
FC(F)(F)c1cc(CCN2CCNC[C@@H]2Cc2ccccc2)cc(C(F)(F)F)c1	none (no result: PostGolgi yeast, PostGolgi ctrl, Smad3 inh, TNAP act DEA)
CCOC(=O)C1CCN(C(=O)C2CCN(S(=O)(=O)c3cccc4cccnc34)CC2)CC1	PostGolgi ctrl 31.6
COc1ccc(C2CC(=O)C(C=NCCCN3CCOCC3)=C(O)C2)cc1 (stereo not given)	PostGolgi ctrl 39 (no result: Smad3 inh)
CC(C)(C)n1nnnc1CN1CCN2CCCC2C1 (stereo not given)	none (no result: TNAP act DEA)
O=c1cc(CO)occ1OCc1cccc(F)c1	PostGolgi ctrl 33 (no result: Smad3 inh, TNAP act DEA)
COc1ccc(-c2nc3cc(NC(=O)c4ccc5c(c4)OCO5)ccc3o2)cc1	hDAT+cocaine -9
CCN(CC)C(=O)CN1CCN(c2ncccn2)CC1	none (no result: Cav32 inh, hDAT+cocaine)
COc1cccc(-c2nnc(SCC(=O)NCc3ccc4c(c3)OCO4)n2Cc2ccco2)c1	Cav32 inh -4.6 (no result: TNAP act DEA)
S=C1N(c2ccccc2)C(c2ccc(Cl)cc2)N2CCCN12 (stereo not given)	Cav32 inh -4.8 (no result: TNAP act DEA)
CC(C)=C1SC(N2CCN(c3ccc(C)cc3)CC2)=NC1=O	none (no result: PostGolgi yeast, PostGolgi ctrl, TNAP act DEA)
O=S(=O)(Nc1cccnc1)c1ccc(Cl)cc1	none (no result: TNAP act DEA)
Cc1ccc(S(=O)(=O)N2CCCC2C(=O)Nc2nc3ccccc3s2)cc1 (stereo not given)	PostGolgi ctrl 44 (no result: TNAP act DEA)
COc1ccc(NC(=O)c2cc([N+](=O)[O-])nn2Cc2ccccc2)c(C)c1	none (no result: Smad3 inh, TNAP act DEA)
O=[N+]([O-])c1ccc(N/N=C\c2cccn2-c2ccccc2)nc1	PostGolgi ctrl 40 (no result: Cav32 inh, Smad3 inh, hDAT+cocaine, TNAP act DEA)
CCOC(=O)C1=C(CC)Nc2ccccc2N=C1NC(=O)Nc1ccccc1OC	PostGolgi ctrl 37 (no result: Smad3 inh)
O=C(Cn1nc(-c2ccccc2)c2ccccc2c1=O)Nc1ccc2c(c1)nc1n2CCOC1	none
CC(C)(N=NC(C)(C)C(=N)N)C(=N)N	none (no result: Cav32 inh, PostGolgi yeast, PostGolgi ctrl, hDAT+cocaine, TNAP act DEA)
c1ccc(C(Cc2nc(-c3ccncc3)no2)c2ccccc2)cc1	PostGolgi ctrl 35 (no result: Cav32 inh, hDAT+cocaine)
